The results in this text go back to PubChem BioAssay AID1030 (National Center for Advancing Translational Sciences (NCATS), 2008).

Screen size: about 220,000 compounds; about 16,000 (7.3%) were called active. Entries that show only a call come without a potency. Another 25% or so got no clear call; they are omitted. Only a selection was taken, and actives are over-represented in it overall. Values without a mark were called inactive. Calls follow the shape of the dose curve; as a rule, active = well fitted inhibition curve with a large enough effect (not every such curve was filed as active); inconclusive = small, poorly fitted or top-dose-only effect, or another doubt; inactive = no such curve, though single readings can be large or run the other way.
Potency is read from the fitted curve at half-maximal effect.

The target in this assay is Aldehyde dehydrogenase 1A1 (Homo sapiens) (UniProt P00352). The experiment in a line: qHTS Assay for Inhibitors of Aldehyde Dehydrogenase 1 (ALDH1A1). As to conditions: Purified ALDH1A1, NADH fluorescence, propionaldehyde substrate; series mostly up to 75.3 µM. On the technique in general: qHTS replaces the single test concentration by a dilution series.
Aldehyde dehydrogenase 1A1 (Homo sapiens), sequence (P00352 whole entry, looked up): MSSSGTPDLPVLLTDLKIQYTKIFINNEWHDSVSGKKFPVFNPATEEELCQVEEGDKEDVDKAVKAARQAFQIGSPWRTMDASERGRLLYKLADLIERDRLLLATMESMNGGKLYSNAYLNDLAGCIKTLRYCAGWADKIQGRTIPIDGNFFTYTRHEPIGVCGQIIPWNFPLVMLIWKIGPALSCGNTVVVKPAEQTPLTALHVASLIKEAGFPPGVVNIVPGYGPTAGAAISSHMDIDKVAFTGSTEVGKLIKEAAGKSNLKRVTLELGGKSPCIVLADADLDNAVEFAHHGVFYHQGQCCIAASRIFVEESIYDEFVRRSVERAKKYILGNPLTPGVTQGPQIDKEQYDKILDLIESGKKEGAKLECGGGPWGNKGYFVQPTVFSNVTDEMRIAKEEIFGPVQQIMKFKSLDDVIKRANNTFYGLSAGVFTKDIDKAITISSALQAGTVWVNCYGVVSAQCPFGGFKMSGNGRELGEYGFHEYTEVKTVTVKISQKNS
Turning to `O=C(c1ccc(Cl)c(Cl)c1)N1CCCC1`, the Potency result was “inactive”.
Still for that read-out and setting: under `Oc1cccc(C2c3[nH]c4ccccc4c3CCN2Cc2cnn(-c3ccccc3)c2)c1` (configuration not stated) stands “inactive”; under `CCCC(c1nnnn1C(C)(C)C)N1CCN(Cc2ccccc2)CC1` (configuration not stated), “inactive”.
Same read-out and setting: next, `COc1ccc(S(=O)(=O)NC(CC(=O)NCc2ccccc2OC)c2ccco2)cc1` (configuration not stated): 10 µM (active); `COc1ccccc1CSc1nc2ccccc2[nH]1`: “inactive”.
Take `CC1(C)CC(=O)CC2(C1)NCC(c1ccccc1Cl)c1c2[nH]c2ccccc12` (configuration not stated): the Potency result is “inactive”.
Still for that read-out and setting: next, `Cc1cc(C)c2cc(CN(Cc3cccs3)Cc3nnnn3CC3CCCO3)c(=O)[nH]c2c1` (configuration not stated): 11.2 µM (active).
Same read-out and setting: under `Cc1cccc(N2CCN(C(=O)c3ccccc3NC(=O)C3CCCCC3C(=O)O)CC2)c1` (configuration not stated) stands “inactive”; under `CCCCC(=O)Nc1ccc(C(=O)Nc2cc(C(F)(F)F)ccc2Cl)cc1`, “inactive”.
Regarding `CCCCCn1c(SCCC(C)C)nc2c1c(=O)[nH]c(=O)n2C`, the Potency is 22.4 µM (active).
The same measure, in the same setting: next, `CC1CN(S(=O)(=O)c2ccc(C(=O)NN3CCN(C)CC3)cc2)CC(C)O1` (configuration not stated): “inactive”; `Cc1ccc(S(=O)(=O)NC(C(=O)N2CCOCCOCCOCCOCC2)c2ccccc2)cc1` (configuration not stated): “inactive”; `COC(=O)Cc1ccc(Oc2ncc(C(F)(F)F)cc2Cl)cc1`: “inactive”.
On the same count and under the same terms, under `CCN(CC)C(=O)CSc1nc2ccccc2n1CC(=O)N1CCN(c2ccccc2OC)CC1` stands “inactive”.
Still for that read-out and setting: next, `Cc1c(C(=O)CN2CCOCC2)[nH]c2ccccc12`: 15 µM (active).
Turning to `NS(=O)(=O)c1ccc(NC(=O)COC(=O)CCc2c[nH]c3ccccc23)cc1`, the Potency entry is “inactive”.
With `COc1ccc(CCn2ccc(O)c(Cc3ccc(Cl)cc3Cl)c2=O)cc1OC`, the Potency result was “inactive”.
Still for that read-out and setting: next, `C/C=C1\C2C=C(C)CC1(N)c1ccc(=O)[nH]c1C2` (configuration not stated): “inactive”; `CCOC(=O)C1CCN(S(=O)(=O)c2cc(F)ccc2OC)CC1`: “inactive”.
The same measure, in the same setting: under `COCCNS(=O)(=O)c1cc(Br)ccc1OC` stands “inactive”.
Still for that read-out and setting: under `COc1ccccc1N1CCN(CCCCOc2ccc(F)cc2)CC1` stands 25.1 µM (active).
As for `CCN1C(=O)N[C@@H](c2ccccc2)C(C(=O)OC)=C1C`, the activity, negative = inhibition was 17.9% [at 13.5 µM].
For `CCCCN(C)CCNC(=O)CSCc1ccc(C)cc1`, the Potency entry is “inactive”.
Still for that read-out and setting: under `Cc1cc(C)cc(OCC(=O)O/N=C(\N)Cc2ccc([N+](=O)[O-])cc2)c1` stands 10 µM (active).
Same read-out and setting: under `Cc1nc(CN2CCN(C(=O)CCc3nnc(Cc4c[nH]c5ccccc45)o3)CC2)cs1` stands “inactive”.
As to `CCOC(=O)C1=C(C)NC(=O)N(C(C)=O)C1c1ccc(Cl)cc1` (configuration not stated), the Potency entry was “inactive”.
For `CC(=O)Nc1sc2c(c1C(c1cccc(F)c1)N1CCN(CCO)CC1)CCCC2` (configuration not stated), the Potency entry is “inactive”.
Same read-out and setting: next, `O=C(CN1CCN(C(=O)c2cccc(F)c2)CC1)Nc1ccccc1F`: 12.6 µM (active).
Still for that read-out and setting: under `Cc1ccc(-c2cc(=O)c3ccc(F)cc3[nH]2)cc1` stands “inactive”; under `O=C(Nc1ccc(CSc2ccccc2)cc1)c1ccc(CN2CCOCC2)cc1`, “inactive”; under `COc1cccc(CNC(=O)CCC2CCCN(Cc3ccc(OC(F)F)cc3)C2)c1` (configuration not stated), “inactive”.
The same measure, in the same setting: next, `OCC1(CCOc2ccccc2)CCN(Cc2cn[nH]c2-c2ccccc2)CC1`: “inactive”; `COCCNC(=S)c1ccc(OC)cc1`: 20 µM (active).
In the case of `N#C/C(=C1/CCCN1)c1ccccn1`, the Potency result is “inactive”.
As to `CCC(=O)NCc1cc(-c2nn(C)c(=O)c3ccccc23)ccc1OC`, the Potency entry was “inactive”.
Same read-out and setting: under `Cc1cc(NC(=O)c2cccc(N3C(=O)CCC3=O)c2)no1` stands 28.2 µM (active); under `O=C(O)c1ccc2c(c1)C(=O)N(NC(=O)c1ccc(O)cc1)C2=O`, “inactive”; under `CNc1ccc(SC#N)cc1`, 8.91 µM (active).
`CN(C)/C=C(/C(=O)c1ccc(F)cc1)S(=O)(=O)c1ccc(F)cc1`: the Potency entry was “inactive”.
For the compound `CCC(=O)/C(=C(/O)c1ccccc1)c1nc2ccccc2[nH]1`, the Potency result is “inactive”.
On the same count and under the same terms, under `COc1cc(C(=O)NC(=S)NCc2ccco2)cc(OC)c1OC` stands 5.01 µM (active); under `O=C(CCCCn1c(=O)[nH]c2ccccc2c1=O)NCc1ccc2c(c1)OCO2`, “inactive”.
The same measure, in the same setting: next, `COc1cc2c(cc1OC)CC1(CCCCC1)N=C2`: “inactive”.
On the same count and under the same terms, under `Cc1cc(NC(=O)CCC2COc3ccccc3O2)no1` (configuration not stated) stands “inactive”.
Turning to `CC1CCN(C(=S)NC2CC3CCC2C3)CC1` (configuration not stated), the Potency entry is “inactive”.
Same read-out and setting: under `CCCSc1ncccc1C(=O)O` stands “inactive”; under `COc1ccc(S(=O)(=O)N/N=C\c2ccc(OC)c(COc3ccc(C)cc3[N+](=O)[O-])c2)cc1`, 14.1 µM (active).
On the same count and under the same terms, under `COc1ccc(CC2(CO)CCN(Cc3cnn(C)c3)CC2)cc1` stands “inactive”.
The same measure, in the same setting: under `CCOc1cccc(/C=N/NC(=S)NCCN2CCOCC2)c1O` stands “inactive”; under `CSCC(NS(=O)(=O)c1ccc(C)cc1)C(=O)O` (configuration not stated), “inactive”.
For `COc1ccc(CCN(C(=O)COc2ccccc2)c2nc(-c3ccccc3)cs2)cc1OC`, the Potency result was “inactive”.
Still for that read-out and setting: next, `COc1ccc(CN2CCN(Cc3cn(C)nc3-c3ccccc3)CC2CCO)c(C)c1C` (configuration not stated): “inactive”; `COc1ccc(/C=C/CN2CCN(Cc3ccc(C)cc3)C(CCO)C2)cc1` (configuration not stated): “inactive”; `O=C(O)CCC(=O)N(Cc1cccs1)Cc1cccs1`: “inactive”.
Same read-out and setting: next, `CCOC(=O)c1sc(NC(=O)CSc2ncccn2)c(C#N)c1C`: 28.2 µM (active).
For `CCn1cc(-c2cc(C(=O)O)on2)c(C)n1`, the Potency result is “inactive”.
Take `Cc1ccnc(NC(=O)c2ccco2)n1`: the Potency result was “inactive”.
Turning to `CN1CCN(c2ccc(CNS(=O)(=O)c3cccc(F)c3)cc2)CC1`, the Potency result was “inactive”.
Still for that read-out and setting: next, `O=C(NCCSc1ccccc1)c1ccco1`: “inactive”; `O=C(CN1C(=O)/C(=C\c2ccc(C(F)(F)F)cc2)Sc2ccccc21)NCc1ccco1`: “inactive”.
On to `O=C(Cc1ccc2c(c1)CCCC2)Nc1ccccc1Cl`, for which the Potency is 12.6 µM (active).
On to `COc1cc(CNc2ncn[nH]2)ccc1OCc1ccccc1C`, for which the Potency entry is “inactive”.
On to `CCc1ccc(CN2C(=O)c3ccccc3C2C(=O)NCC2CCCO2)cc1` (configuration not stated), for which the Potency entry was “inactive”.
Regarding `COc1ccc(C(=O)Nc2ccccc2C(=O)N/N=C/c2ccc(O)c(OC)c2)cc1`, the Potency entry was “inactive”.
On to `O=C(Nc1ccc2c(c1)OCCO2)c1ccncc1`, for which the Potency entry was “inactive”.
On the same count and under the same terms, under `COCCCNC(=S)NC(=O)c1ccc([N+](=O)[O-])cc1` stands 20 µM (active); under `CCCN(CC(=O)Nc1ccc(OC)c(OC)c1)CC(=O)Nc1ccc(F)c(F)c1F`, “inactive”; under `O=C(NCc1ccco1)c1nn2cccnc2c1Cl`, “inactive”.
On the same count and under the same terms, under `O=C(O)c1ccc2c3c(cccc13)C(=O)N(OS(=O)(=O)c1ccccc1)C2=O` stands “inactive”; under `O=C(CN1CCOCC1)Nc1cc(Cl)ccc1Cl`, “inactive”; under `COC(=O)C(C)Sc1nc2c(c(=O)n(C)c(=O)n2C)n1Cc1cccc(C)c1` (configuration not stated), 12.6 µM (active).
Same read-out and setting: under `CCSc1nc(C)nc2c1oc1ccccc12` stands “inactive”.
`C=CC1(C)CC(=O)C2(O)C(C)(O1)C(OC(C)=O)C(O)C1C(C)(C)CCC(O)C12C` (configuration not stated): the Potency entry was “inactive”.
As to `O=C(COC(=O)c1ccncc1)c1ccccc1`, the Potency result was “inactive”.
Regarding `CCOC(=O)CCC(=O)OCC(=O)NC(C)C1CC2CCC1C2` (configuration not stated), the Potency was 15.8 µM (active).
The same measure, in the same setting: under `Cc1ccc(NC(=O)Nc2ccccc2)c(Br)c1` stands “inactive”; under `O=c1[nH]c2c(c(=O)n1Cc1ccccc1)CCC2`, “inactive”; under `COc1ccc(CCNC(=O)COC(=O)/C=C/c2cccs2)cc1OC`, “inactive”.
Same read-out and setting: next, `COC(=O)c1ccc(NC(=O)C(C)N2C(=O)c3ccccc3C2=O)cc1` (configuration not stated): “inactive”; `Cc1c(CCOC(=O)c2cc([N+](=O)[O-])ccc2Cl)sc[n+]1CCCCS(=O)(=O)[O-]`: “inactive”; `CNC(=O)c1ccc(NC(=O)c2cccc(C(F)(F)F)c2)cc1`: “inactive”.
Still for that read-out and setting: next, `COc1cc(SC)ccc1C(=O)Nc1nc(C)cs1`: “inactive”.
With `CCOC(=O)c1ccccc1NC(=O)CSc1nc2ccccc2c(=O)[nH]1`, the Potency entry is “inactive”.
Take `CCC(C)NC(=O)C1c2ccccc2Oc2ccccc21` (configuration not stated): the Potency result is “inactive”.
Turning to `COc1ccc(-n2nnnc2SCC(=O)NCc2cccs2)cc1`, the Potency entry was “inactive”.
For `CC1CCN(S(=O)(=O)c2ccc3ncn(CC(=O)N(C)C4CCCCC4)c(=O)c3c2)CC1`, the Potency entry is “inactive”.
Still for that read-out and setting: under `CCN1CCN(c2ccc(NC(=O)c3cnccn3)cc2)CC1` stands “inactive”; under `COc1ccc(S(=O)(=O)N2CCCCCC2)cc1C(=O)OCC(=O)Nc1cc(C)on1`, “inactive”; under `Cc1cccc(N(CC(=O)N2CCOCC2)S(C)(=O)=O)c1`, “inactive”.
As for `C/C(=N\NC(=O)c1cccc(N2CCCC2=O)c1)c1ccc(N)cc1`, the Potency entry is “inactive”.
For `CC(=O)NC(NC(=S)Nc1c(C)n(C)n(-c2ccccc2)c1=O)C(Cl)(Cl)Cl` (configuration not stated), the Potency result was “inactive”.
The same measure, in the same setting: next, `Cc1cc(C)c(C2C3=C(Nc4c2c(C)nn4-c2ccccn2)c2ccccc2C3=O)c(C)c1` (configuration not stated): “inactive”; `COc1cccc(NC(=O)c2ccc(Cn3cc([N+](=O)[O-])cn3)o2)c1`: 14.1 µM (active).
On to `CC(C)(C)n1nnnc1C(c1cccs1)N(Cc1cccnc1)CC1CCCO1` (configuration not stated), for which the Potency entry was “inactive”.
Same read-out and setting: under `CCOc1ccccc1-n1c(SCC(=O)N2CCCC2)nnc1-c1ccoc1C` stands “inactive”; under `Cc1c(NC(=S)NCc2ccc(F)cc2)cccc1[N+](=O)[O-]`, 31.6 µM (active); under `Oc1c(CN2CCN(c3ccc(F)cc3)CC2)cc(Cl)c2cccnc12`, “inactive”.
Still for that read-out and setting: next, `O=C(CSc1ccccc1)Nc1ccc(C(=O)Nc2cccc(O)c2)cc1`: “inactive”; `Cc1nn(C)c(C)c1CN(C(=O)CCc1nnc(Cc2c[nH]c3ccccc23)o1)C(C)C`: “inactive”; `Cc1ccc(Nc2nc(-c3sc(NC(=O)c4ccccc4)nc3C)cs2)cc1`: 20 µM (active).
Still for that read-out and setting: under `CCOc1ccc(-n2c(N)c(C(=O)NCC3CCCO3)sc2=S)cc1` (configuration not stated) stands 15.8 µM (active).
Regarding `COC(=O)c1ccc(OCC(O)CN(CCO)CC(O)Cn2ccc3ccccc32)cc1` (configuration not stated), the Potency entry is “inactive”.
